About 83,000 compounds went through this panel and 20% of them were active in at least one assay; those are over-represented in the sample as a whole.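 Compound tested at a single concentration for 48 hours in 96-well plates; a percent growth value below 10 was scored as active.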 Unmarked numbers belong to inactive results. Active and inactive are the calls of the source.

For the assay, the system named is M14 melanoma. The experiment in a line: NCI-60 one-dose screen, 48 h (100 = growth as untreated, 0 = no growth, -100 = all killed). To be noted: 10 µM unless noted. The method, then: Growth inhibition of the M14 human tumor cell line is measured as a screen for anti-cancer activity. Cells are grown in 96 well plates and exposed to the test compound for 48 hours. Compounds are tested at a single concentration, which is 10^-5 M for most compounds. The reported endpoint is percent growth (GI% or GIPRCNT), where numbers from 0 - 100% represent growth inhibition, and numbers from -100% - 0 represent cell death. For example, a value of 40 represents 60% growth inhibition. A value of 0 means no net growth occurred over the course of the experiment. A value of -40 indicates 40% of cells at the beginning of the experiment died by the end of the experiment. A value of -100 means all cells are dead at the end of the experiment.
NCI-60 Human Tumor Cell Lines Screen was performed using the standard one-dose NCI protocol, which is described in more detail at https://dtp.cancer.gov/discovery_development/nci-60/default.htm.
Compounds with GIPRCNT values below 10 were considered active. Activity score was based on GIPRCNT using the following formula: […]
Score is 0 for GIPRCNT values of 100 or above, 50 for GIPRCNT values of 0, and 100 for GIPRCNT values of -100.
On to `Cc1ccc(C(=O)C(c2c[nH]c3ccccc23)c2c[nH]c3ccccc23)cc1`, for which the growth was 33.9%.
For `O=c1[nH]c2ccc(Cl)cc2cc1CSc1nccc(-c2ccc(Cl)cc2)n1` the value was 71.1%; for `CC(=O)c1cc(C(=O)c2ccccc2)n2c1ccc1ccccc12`, 101%; for `COc1ccc(/C=C/c2nc3ccccc3nc2Nc2cccc(C)c2)cc1`, 99.6%.
For `COc1cc2oc(-c3cccc(C(=O)Nc4ccc(Cl)cc4)c3)cc(=O)c2c(OCCNC(=O)[C@H](CO)NC(=O)OC(C)(C)C)c1OC`, the growth was -7.57% (active).
To `CC(C)c1ccc2c(N)c(C(=O)Nc3ccc(C(F)(F)F)cn3)sc2n1` belongs 50.5%; to `C=C1CC[C@@H]2[C@]3(C)COC(c4ccccc4)O[C@@H]3CC[C@@]2(C)[C@@H]1C/C=C1/C(=O)OCC1OC(C)=O` (stereo not given in full), -86.9% (active); to `COc1ccc(-c2ccnc(SCc3cc4ccccc4[nH]c3=O)n2)cc1`, 44.8%.
For `COc1ccc(C2=NN(C(C)=O)C(c3ccc(OCc4ccc(Cl)cc4)c(OC)c3)C2)cc1OC` (stereo not given), the growth was 54.2%.
To `CCCSc1nc(Nc2ccc(S(N)(=O)=O)cc2)c(C#N)c(-c2cc(OC)c(OC)c(OC)c2)n1` belongs 18.3%.
Regarding `Cc1cc(C)cc(NC(=O)Cn2cc(COn3nnc4ccccc43)nn2)c1`, the growth is 106%.
`CC1(C)CC[C@]2(C(=O)O)CC[C@]3(C)C(=CCC4[C@@]5(C)C[C@@H](O)[C@@H]6OC(c7ccccc7F)OC[C@@]6(C)C5CC[C@]43C)C2C1` (stereo not given in full): the growth is 17.8%.
For the molecule `O=c1[nH]n(C(=S)N/N=C/c2ccccc2Cl)c(=O)c2ccccc12`, the growth was -41.9% (active).
Consider `O=C(O)c1cccc(-c2ccc(/C=N/NC(=O)c3[nH]c4ccc(Br)cc4c3-c3ccccc3)s2)c1`, for which the growth is 47.9%.
With `CCCCNC(=S)Nc1ccc(OCc2nc3ccccc3[nH]2)cc1`, the growth is 55.1%.
For `CCOC(=O)c1ccc(Nc2nc(NN)nc(-c3ccc(F)cc3)c2C#N)cc1` the value was 98%; for `Cc1c(C(=O)NNC(=O)c2ccc(Cl)cc2)nnn1-c1ccc(Br)cc1`, 98.8%; for `COc1ccc2oc3c4[nH]c5ccccc5c4c4c(c3c2c1)C(=O)N(C(=O)OC(C)(C)C)C4=O`, -44.6% (active).
To `CCCSc1nc(NCCc2c[nH]c3ccccc23)c(C#N)c(-c2ccccc2)n1` belongs 83.5%.
To `COc1cccc(/C=C/C(=O)c2ccc(OC)c(S(N)(=O)=O)c2)c1` belongs 41.2%; to `CCCCc1c(Nn2cnnn2)no[n+]1[O-]`, 68.1%.
Regarding `CCOC(=O)/C=C/c1cccc2c1C(=O)NC(C)(c1cc3cc(Br)ccc3oc1=O)N2` (stereo not given), the growth is 42.4%.
For `C=C1CC[C@@H]2[C@]3(C)COC(c4ccco4)O[C@@H]3CC[C@@]2(C)[C@@H]1C/C=C1/C(=O)OCC1OC(C)=O` (stereo not given in full) the value was 19%; for `COc1ccc(-c2ccc(SCC(=O)Nc3ccc(S(N)(=O)=O)cc3Br)nn2)cc1`, 101%; for `CC(=O)Nc1cccc(Nc2nc(NCc3ccccc3)c3ccccc3n2)c1`, -86.5% (active).
To `N#Cc1c(-c2ccc(Cl)cc2)nc2n[nH]c(-c3ccc(Cl)cc3)c2c1-c1cccs1` belongs 64.6%.
For `CC(C)Sc1nc(NCCc2c[nH]c3ccccc23)c(C#N)c(-c2ccc(F)cc2)n1`, the growth is 46.8%.
To `COC(OC)C1=C(C)OC(N)=C(C#N)C12C(=O)Nc1ccccc12` (stereo not given) belongs 94.9%; to `O=C(Nc1ccc(C(F)(F)F)cc1)Nc1ccc2oc(=O)ccc2c1`, 16.3%.
To `CCOC(=O)C1=C(N)N(c2ccccc2)C2=C(C(=O)CC(C)(C)C2)C1c1ccc([N+](=O)[O-])cc1` (stereo not given) belongs 99.5%.
To `Cc1ccc(-c2nc(C#N)c(S(=O)(=O)N3CCN(S(=O)(=O)c4ccccc4)CC3)o2)cc1` belongs -21.3% (active); to `CC12CC[C@@H]3[C@]4(C)COC(c5cn[nH]c5-c5ccc(Cl)cc5)O[C@@H]4CC[C@@]3(C)[C@@H]1CC(C1=CCOC1=O)O2` (stereo not given in full), 30.9%; to `N#Cc1c(-c2ccc(Cl)cc2)nc2n[nH]c(-c3ccc(Cl)cc3)c2c1-c1ccc(C(F)(F)F)cc1`, -53.3% (active).
Consider `Cc1cc2nc3c([nH]c2cc1C)c1ccc(=O)cc1n3CCN(C)C`, for which the growth is 43.8%.
As to `COc1cc(-c2nc3ccc(C)cc3[nH]2)ccc1OCc1nnc(-c2ccc(Br)cc2)o1`, the growth was 31.2%.
For `CCOC(=O)C1=C(N)N(c2ccccc2)C2=C(C(=O)CC(C)(C)C2)C1c1ccc(Cl)cc1Cl` (stereo not given) the value was 41.3%.
For `C=C1CC[C@@H]2[C@]3(C)COC(c4cn[nH]c4-c4cccc(Cl)c4)O[C@@H]3CC[C@@]2(C)[C@@H]1C/C=C1/C(=O)OCC1O` (stereo not given in full) the value was -73.4% (active).
With `Nc1nc(-c2ccccc2)c(N=Nc2ccc([N+](=O)[O-])cc2Cl)s1`, the growth is 92.9%.
To `N#Cc1c(-c2ccccc2Cl)cc(-c2ccc3ccccc3c2)[nH]c1=O` belongs 25.1%; to `COc1ccc(-c2nc(SCC(C)C)nc(NCCc3c[nH]c4ccccc34)c2C#N)cc1`, 81.2%.

Values taken from PubChem BioAssay (NCI).
